Several values for one entry are separate records, joined by “and”; a condition that tells them apart may be missing. Equal entries are not always repeated. Out of some 260,000 compounds screened, about 2,200 (0.85%) were called active.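 The calls were made as follows: active = compounds whose cAMP rise, as percent of the full-agonist control response, exceeds 60; inactive = the rest.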 The list comes from a sample in which actives are over-represented; it also holds similar structures and randomly drawn compounds. Some compounds were tested as several samples or in several runs, with calls that do not always agree.

The target of the assay is Prostaglandin E2 receptor EP2 subtype (Homo sapiens) (UniProt P43116). Description: modulation of human EP2 prostaglandin signaling – cell-based, HTRF cAMP, PGE2 stimulation, primary screen (AID 940).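 Also: rat C6 glioma line stably carrying human EP2 under a CMV promoter; the protocol text gives 20 µM as final concentration; 100% = response of wells given 1 µM PGE2.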 As to conditions: EP2-expressing cells, cAMP HTRF FRET, PGE2 co-stimulation; at 25 µM; stronger effect = higher value.
Chain of Prostaglandin E2 receptor EP2 subtype (Homo sapiens) (P43116 whole entry, looked up): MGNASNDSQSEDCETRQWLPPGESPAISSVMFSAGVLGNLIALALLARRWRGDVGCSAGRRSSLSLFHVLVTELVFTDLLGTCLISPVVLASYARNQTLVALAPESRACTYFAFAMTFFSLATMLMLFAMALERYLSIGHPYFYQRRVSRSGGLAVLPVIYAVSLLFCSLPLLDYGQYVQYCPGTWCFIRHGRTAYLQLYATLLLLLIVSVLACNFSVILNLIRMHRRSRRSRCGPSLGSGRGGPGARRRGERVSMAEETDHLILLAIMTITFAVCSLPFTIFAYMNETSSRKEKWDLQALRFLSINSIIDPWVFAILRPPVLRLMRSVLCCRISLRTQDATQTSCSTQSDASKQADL
As to `CCCC(=O)Nc1ncnc2c1ncn2C1O[C@@H]2COP(=O)(O)O[C@H]2[C@H]1OC(=O)CCC` (some centres undefined), the induction was 107% (active).

Consider `CN(C)C(=O)CN1N=C(C(C)(C)C)Cn2c(cc3sccc32)C1=O`, for which the induction is -24.7% (inactive).

`CCOC(=O)c1sc2nc(C)[nH]c(=O)c2c1C`: the induction was 15.6% (inactive).

Consider `Cc1cc2nc(C(F)(F)F)cc(-c3cccs3)n2n1`, for which the induction is 19.1% (inactive).

Consider `COc1ccccc1N1N=C(c2cccs2)CC1c1ccccc1` (centres undefined), for which the induction was 38.4% (inactive).

As for `CC1(C)C2CCC1(C)C(OC(=O)CCn1ccnc1)C2` (centres undefined), the induction is -7.75% (inactive).

As to `CCC(=O)OCc1c(C(F)(F)F)nn(C)c1Oc1cccc(C(F)(F)F)c1`, the induction is 62.3% (active).

On to `O=C(CN1CCCCC1)N1c2ccccc2Sc2ccc(C(F)(F)F)cc21`, for which the induction was 66.5% (active).

In the case of `Cc1ccc(-c2nsc3c(SCC(=O)N(C)C4CCCCC4)ncnc23)cc1`, the induction is 34.6% (inactive).

Take `CCC1(CC)Cc2ccccc2-c2nc3ccccc3c(=O)n21`: the induction was 22.9% (inactive).

`CCCn1c(=O)[nH]c2c(C(N)=O)nc(-c3ccccc3F)nc21`: the induction is -12.9% (inactive).

Consider `O=C(Cc1cccs1)Nc1nnc(-c2ccccc2Cl)s1`, for which the induction is -20% (inactive).

As for `CCCN(CC)c1nc2c(C)cccn2c(=O)c1/C=C1\SC(=S)N(CCCOC)C1=O`, the induction is 23% (inactive).

`COc1ccccc1Cc1nnc(NC(=O)c2cnc(SC)nc2)s1`: the induction is -0.63% (inactive).

Take `O=C(Cn1nc2c3ccccc3ncn2c1=O)NCc1cccs1`: the induction was 4.57% (inactive).

`C=CCn1cnc2sc(C)c(-c3ccc(Cl)cc3)c2c1=O`: the induction was 72.1% (active).

Regarding `Cc1nc(NCCN)c(C#N)c2c1COC(C)(C)C2`, the induction was 14.1% (inactive).

On to `CCn1c(Cc2ccccc2)nnc1SCc1nc2ccccc2c(=O)[nH]1`, for which the induction is 2.09% (inactive).

On to `C=C(C)Cn1c(N2CCC(C)CC2)nc2c1c(=O)[nH]c(=O)n2C`, for which the induction was -6.93% (inactive).

Turning to `CCn1c(C)nnc1SCC(=O)Nc1ccc(Br)cc1`, the induction was -1.86% (inactive).

For the compound `COC(=O)c1ccccc1NC(=O)CSc1nnnn1C`, the induction was 20.6% (inactive) and 0.97% (inactive).

On to `CCn1c(SCC(=O)Nc2cccc3ccccc23)nc2c1c(=O)n(C)c(=O)n2C`, for which the induction is -26.4% (inactive).

`CCOC(=O)c1c(-c2cccc(N)c2)cn2ccccc12`: the induction was -32.9% (inactive).

On to `CNC(=S)N(Cc1ccccc1)Cc1cc2cccc(C)c2[nH]c1=O`, for which the induction was -48.1% (inactive).

For `NC(=O)C1CCN(Cc2nnnn2Cc2ccccc2)CC1`, the induction is 25.5% (inactive).

Turning to `COc1ccccc1NC(=S)N(Cc1cc2c(C)cc(C)cc2[nH]c1=O)C1CCCC1`, the induction is 3.07% (inactive).

In the case of `CCn1c2ccccc2c2cc(CC(N)=O)ccc21`, the induction is 13.3% (inactive).

For `Cn1c(=O)c2c(nc(SCC(=O)Nc3ccccc3N3CCCCC3)n2C)n(C)c1=O`, the induction is 67.3% (active) and 23.3% (inactive).

For the compound `CCc1ncc(CNC2(c3ccc(Cl)cc3)CCC2)cn1`, the induction was -47% (inactive).

In the case of `CC1(C)CC2CC(C)(CN2c2ncnc3ccc(Br)cc23)C1` (centres undefined), the induction is 70% (active).

Turning to `CCOc1ccc2[nH]c(=O)c(CN(Cc3ccccc3)Cc3nnnn3C3CCCC3)cc2c1`, the induction is -7.93% (inactive).

As for `CCCNC(=O)C1COc2ccccc2O1` (centres undefined), the induction is -4.2% (inactive).

For the compound `CSc1nc2nc(-c3cccc(C(F)(F)F)c3)ccn2n1`, the induction was 27.7% (inactive).

For the compound `COc1cccc(CN2CCN(C(=O)c3ccccn3)[C@@H](C)C2)c1`, the induction is -14.5% (inactive).

`Cc1nc2ccccc2c(-c2ccccc2)c1C(=O)c1ccccc1`: the induction is 94.7% (active).

Regarding `Cc1ccccc1C(=O)Nc1ccc(N2CCCCCC2)cc1`, the induction was -79.9% (inactive).

Take `COc1cccc(CN(Cc2ccco2)Cc2cncn2C)c1`: the induction was -1.11% (inactive).

`Cc1ccc(-c2c(C)[nH]n3c(=O)c4c(nc23)CCC4)cc1`: the induction is -89.9% (inactive).

Turning to `Cc1cc(NC(=O)CN2CCCC(C)C2)n(-c2nc3ccccc3s2)n1` (centres undefined), the induction was 77.7% (active).

Consider `COc1ccc(N(C(C)C(=O)N2CCN(C)CC2)S(C)(=O)=O)cc1` (centres undefined), for which the induction is -14.6% (inactive).

On to `CS(=O)(=O)N1CCCc2cc(C(O)CN3CCN(c4cnccn4)CC3)ccc21` (centres undefined), for which the induction was -3.55% (inactive).

With `CCc1cc2cc3c(cc2nc1SCC(=O)Nc1ccccc1Br)OCCO3`, the induction is -3.39% (inactive).

Regarding `CCOC(=O)C1=C(CNC2CCCCC2)NC(=O)NC1c1cc(C)ccc1C` (centres undefined), the induction was 34.3% (inactive).

Consider `Cc1ccc(Nc2cc(C)nc3c(C)ccc([N+](=O)[O-])c23)cc1`, for which the induction was 66.4% (active).

On to `Nc1nonc1-c1nc2ccccc2n1Cc1ccc(F)cc1`, for which the induction was 28.5% (inactive).

`O=C(Nc1cccc2ccccc12)C1CCN(C(=O)c2cccc(Cl)c2)CC1`: the induction was -52% (inactive).

`CCOc1ccc2[nH]c(=O)c(C(c3nnnn3CCOC)N3CCN(C)CC3)cc2c1` (centres undefined): the induction is -18.3% (inactive).

`O=C(c1cc2sccc2n1Cc1ccc(F)cc1)N1CCc2ccccc21`: the induction is 63% (active).

Consider `O=C(COC(=O)c1cccc(Br)c1)Nc1cccc2c1C(=O)c1ccccc1C2=O`, for which the induction was -14.5% (inactive).

Consider `CN1CCN(C(c2ccccc2Cl)c2nnnn2C2CCCCC2)CC1` (centres undefined), for which the induction is -13.7% (inactive).

In the case of `CCc1ccc(NC(=O)C2CCN(C(=O)c3cccs3)CC2)cc1`, the induction is 15.7% (inactive).

Take `C=CCn1c(SC(C)C(=O)OC)nc2c1c(=O)[nH]c(=O)n2C` (centres undefined): the induction was -1.3% (inactive).

For `CC(C)n1c(SCC(=O)Nc2ccccc2N2CCCCC2)nc2c1c(=O)n(C)c(=O)n2C`, the induction is 9.15% (inactive).

As to `Cc1occc1-c1nnc(SCC(=O)Nc2ccc3c(c2)OCO3)n1Cc1ccco1`, the induction is 25.1% (inactive).

Regarding `COc1ccc(NCc2nnc(SCC(=O)Nc3ccc(C)cc3)n2C)cc1`, the induction is 8.87% (inactive).

For the compound `Cc1cccc(Cn2c(N3CCN(c4ccccc4)CC3)nc3c2c(=O)n(C)c(=O)n3C)c1`, the induction is 67.6% (active).

As to `CC(C)c1nc(N2CCOCC2)c(C#N)c2c1COC(C)(C)C2`, the induction is -103% (inactive).

With `c1ccc(C(c2nnnn2Cc2ccc3c(c2)OCO3)N2CCN(C3CCCCC3)CC2)cc1` (centres undefined), the induction is -64.5% (inactive).

Turning to `C/C(=N\NC(=S)NC(C)C)c1ccc(C(C)(C)C)cc1`, the induction is 8.13% (inactive).

For `Cc1ccccc1N(C(=O)c1ccco1)C(C(=O)NC1CCCC1)c1ccco1` (centres undefined), the induction was 15% (inactive).

As for `CC(C)(C)c1nc2ccccc2c(=O)n1N1C(=O)c2ccccc2C1=O`, the induction was 65.2% (active).

On to `CCOc1ccc(NC(=O)CSc2nc(C(C)C)nc3ccccc23)cc1`, for which the induction was 10.4% (inactive).

As for `COc1ccc(N2CCN(C(c3ccccc3)c3nnnn3Cc3cccs3)CC2)cc1` (centres undefined), the induction is 21.1% (inactive).

On to `CC[C@H]1OC(=O)[C@H](C)[C@@H](O[C@H]2C[C@@](C)(OC)[C@@H](O)[C@H](C)O2)[C@H](C)[C@@H](O[C@@H]2O[C@H](C)C[C@H](N(C)C)[C@H]2O)[C@](C)(O)C[C@@H](C)[C@@H]2N[C@@H](COCCOC)O[C@H]([C@H]2C)[C@]1(C)O`, for which the induction was 64.2% (active) and 17.8% (inactive).

On to `Cc1ccc2c(c1)C(=O)CC1(CCN(C(=O)N3CCOCC3)CC1)O2`, for which the induction is -15.2% (inactive).

Turning to `Cc1cc(-c2cccs2)nc(-n2cccc2)n1`, the induction was 62.7% (active).

As to `Cc1ccc(NC(=O)c2c(NC(=O)CCC(=O)O)sc3c2CCCCC3)cc1`, the induction was 12.1% (inactive) and -20.9% (inactive).

`Cn1c(C(=O)O)ccc1S(=O)(=O)N(Cc1ccccc1)Cc1ccccc1`: the induction is 21.3% (inactive).

For `COc1cc2[nH]c(=O)c(C(=O)NCc3ccc4c(c3)OCO4)c(O)c2cc1OC`, the induction is 4.8% (inactive).

For the compound `COc1cc(OC)cc(OCC(O)Cn2c(C)nc3ccccc32)c1` (centres undefined), the induction is -45% (inactive).

For the compound `O=C(N/N=C/c1ccc(OCc2ccccc2)cc1)c1ccc(O)cc1`, the induction is -46.8% (inactive).

For `Cc1nn(CC(=O)Nc2ccc(C#N)cc2)c(C)c1[N+](=O)[O-]`, the induction was 40.4% (inactive).

As to `COc1ccc(C(=O)N2CC3(C)CC2CC(C)(C)C3)cc1OC` (centres undefined), the induction was -6.8% (inactive).

For the compound `CC1CCN(c2nc3c(c(=O)[nH]2)CCN(Cc2cn(CC(=O)O)c4ccccc24)C3)CC1`, the induction is -3.4% (inactive).

Regarding `CCCc1nc(SCC(=O)OCC)c2c(C)c(C)sc2n1`, the induction was 74% (active).

Consider `Nc1cc(-c2ccco2)nn(CC(=O)NCc2ccccc2)c1=O`, for which the induction was 4.9% (inactive).

For the compound `CCc1ccc2oc(=O)cc(CN3CCCCC3C)c2c1` (centres undefined), the induction was 64.2% (active).

Consider `CCN(CC)C(=O)CSc1nc2c(C)c(C)ccc2cc1C#N`, for which the induction is 27.6% (inactive).

For `COc1ccc(C(=O)N2CCc3cc(OC)c(OC)cc3C2c2ccccc2)cc1OC` (centres undefined), the induction was 24.2% (inactive).

As to `CN(C(=O)Cc1ccccc1F)c1nc2c(s1)CCc1occc1-2`, the induction is -25.4% (inactive).

Turning to `CCOC(=O)c1nnn(-c2nonc2OC)c1-c1ccccc1`, the induction was 11.4% (inactive).

Take `CCOC(=O)c1c(CN2CCOCC2)nc2ccc(Cl)cc2c1-c1ccccc1`: the induction was 22.7% (inactive).

As to `Cn1c(=O)sc2cc(S(=O)(=O)NC3(c4ccccc4F)CC3)ccc21`, the induction is -176% (inactive).

Consider `C=CC1(C)CC(=O)C2(O)C(C)(O1)C(OC(C)=O)C(O)C1C(C)(C)CCC(O)C12C` (centres undefined), for which the induction was 102% (active).

In the case of `COc1ccc(N=Nc2ccc(O)c(P(=O)(c3ccccc3)c3ccccc3)c2)cc1`, the induction was 25.3% (inactive).

Turning to `Cc1cc(=O)[nH]c(SCC(N)=O)c1C#N`, the induction was 24.2% (inactive).

`c1csc(-c2cn3c(n2)SCC3)c1`: the induction was -16.2% (inactive).

With `CCCCCn1c(SCCC(C)C)nc2c1c(=O)[nH]c(=O)n2C`, the induction was 69.2% (active).

With `CCOC(=O)c1c(-c2ccc(C)cc2C)csc1NC(=O)CSc1nnnn1C`, the induction was 63.5% (active).

Consider `Cc1cc2c(cc3c(=O)n(CC(=O)N(Cc4ccncc4)C4CC4)nc(C)n32)s1`, for which the induction was 41.2% (inactive).

Regarding `COc1ccc(Cn2nnnc2CN(Cc2cc3cc(C)ccc3[nH]c2=O)C2CCCCC2)cc1`, the induction is 30.9% (inactive).

With `CCc1nn(CC(=O)NC(C)c2ccccn2)c(=O)c2cc3ccsc3n12` (centres undefined), the induction is -14.5% (inactive).

Regarding `O=c1oc2ccccc2n1CCCOc1cccc2ccccc12`, the induction is 74.5% (active).

For the compound `Cc1ccc(-n2c(SCC(=O)Nc3ccc4c(c3)OCO4)nnc2-c2ccoc2C)cc1`, the induction is 64.9% (active).
